# High-throughput results: PubChem, National Center for Advancing Translational Sciences (NCATS)
# The sample as a whole holds a higher share of hits than the screen did.
# Pf Dd2 growth: blocks in vitro growth of P. falciparum Dd2 | P. falciparum Dd2 growth, SYBR Green, 72 h | Potency, µM (series often up to 28.9 µM), for inactives: top-dose activity, negative = inhibition, actives largely listed as inhibitors | 120,000 tested, 4.3% active | AID 1347417; active = well fitted inhibition curve with a large enough effect;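 note: plate controls were DMSO vehicle for no effect and reference drug for full effect; nearly all actives have a fitted effect of over 65% in size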
#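 Readout: SYBR Green fluorescence, 485 nm excitation, 535 nm emission, after ~16 h lysis at 37C. Before that, Dd2-infected red cells (2.5% hematocrit) grew 72 h with compound, 29 uM top final concentration.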
# Numbers without * were called inactive; i = inactive; [ ] = another dose, or the depositor's remark. Potency is the fitted concentration of half-maximal effect.
SMILES,Pf Dd2 growth
COc1cc(CN2CCC3(CC2)CN(c2ccncn2)CC3CO)ccc1F (stereo not drawn),-13.4%
COc1ccc(Nc2cc3c(cn2)CN(CCc2ccccc2)CCN3)cc1OC,10µM*
COc1ccc(-c2ccc3ncc(Nc4cccc(Cl)c4)n3n2)cn1,-6.7%[44.1 µM]
COc1ccc(C2Cn3nnc(C(=O)N4CCC(C(=O)NCCc5cccs5)CC4)c3CO2)cc1 (stereo not drawn),-22.7%
O=C(NC1CC1)[C@@H]1CN(Cc2ccc(Cl)cc2F)C[C@H]1CO,7.94µM*
CC(=O)N1CCC(N2C[C@@H]3OCC(=O)N(CC4CC4)[C@@H]3C2)CC1,-11.7%[44.1 µM]
COc1cccc(CCC(=O)N2CCc3nn(CC4CC4)c(=O)n3CC2)c1,i
CCOc1ccc(NC(=O)Cn2nc(Cc3cccnc3)c3ccccc3c2=O)cc1,-24.1%
COc1cc(C(=O)Nc2nonc2-c2ccc(C)c(C)c2)cc(OC)c1OC,8.2%
CCOCc1nc(C2CCCN(C(=O)COc3ccccc3)C2)no1 (stereo not drawn),18.6%
COc1cccc(N2C(=O)N(Cc3ccc(C#N)cc3)c3ccccc3S2(=O)=O)c1,-16.3%
COc1ccccc1-c1cc([C@H]2CN3CC[C@H]2C[C@@H]3CNC(=O)c2ccc(C)cc2)n(C)n1,i
Cc1cc(CNC(=O)c2ccc(S(N)(=O)=O)cc2)c2[nH]c(C)c(C)c2c1,-14.2%
O=C(Nc1cccc(C(F)(F)F)c1)OC[C@H]1C[C@@H]2CCN1C[C@@H]2c1cc(C2CCCC2)nc(-c2ccncc2)n1,2.51µM*
COCCNC(=O)N1CCC2(C1)C(=O)N(C)c1ccc(OC)cc12 (stereo not drawn),13.2%
CC1=C(C(=O)Nc2ccc(C)cc2C)C(c2ccc(C(=O)O)cc2)n2nc(SCc3ccccc3)nc2N1 (stereo not drawn),-5.0%
COc1ccc(-c2cc([C@H]3CN4CC[C@H]3C[C@@H]4CNC(=O)NC(C)C)nc(C)n2)cc1OC,i
CCC(=O)NCC12CCCC=C1NC(=O)CC2 (stereo not drawn),37.6%
CCCCNC(=O)N1CCC2(CC1)C(=O)N(CC(=O)NCC1CCCO1)CN2c1ccccc1 (stereo not drawn),i
Cc1noc(-c2cn(C3CCCN(C(=O)c4ccc(F)cc4)C3)nn2)n1 (stereo not drawn),-0.7%
COc1ccc(NC(=O)CCC2CCCN(C(=O)c3ncoc3C)C2)c(C)c1 (stereo not drawn),31.2%
O=C1CCN(S(=O)(=O)c2cccs2)CCCCCCN1,-4.6%
O=C(CSc1nc2c([nH]c3ccccc32)c(=O)n1-c1ccc(Cl)cc1)c1ccccc1,55.7%
O=C(COc1ccccc1F)c1ccc2c(c1)N(CC(=O)N1CCOCC1)C(=O)CO2,7.3%
CN(C)C[C@@H]1CN(C)C[C@H]1NS(=O)(=O)c1cc(F)cc(F)c1,8.91µM*
SMILES,Pf Dd2 growth
CC1=C[C@@H](CNC(=O)c2cnccn2)[C@H](C(C)C)C[C@H]1CC(=O)N1CCOCC1,i
Cc1ccccc1CN1CCC(CNc2ncnc3onc(-c4ccc(Cl)cc4)c23)CC1,8.91µM*
COc1cccc(CN2Cc3nc(-c4cnn(Cc5ccccc5)c4)ccc3OCC2=O)c1,i
CCOC(=O)c1noc2ncnc(Nc3cccc(C(F)(F)F)c3)c12,76.5%
O=C1OCCCN1C1CCN(S(=O)(=O)c2cccs2)CC1,i
COc1ccccc1C(=O)N1CCC2(CC1)NC(=O)N(c1cccc(F)c1)N2,i
COc1ccc2[nH]c(C[C@@H]3C[C@@H](C(C)C)[C@H](CNC(=O)c4cccnc4)C=C3C)nc2n1,11.2µM*
COC1CCC12CCN(C(=O)c1cnn(C)c1)CC2 (stereo not drawn),-16.2%
Cc1ccc(CNC(=O)c2cc3c(N(C)Cc4ccccc4)nc(C)cn3n2)cc1,i
COc1ccc(CN2C(=O)[C@@H]3C[C@@H](O)CN3C3(CN(Cc4ccncc4)C3)C2=O)cc1,6.2%[44.1 µM]
COC(=O)[C@@H]1Cc2ncn(C(C)C)c2CN1S(=O)(=O)c1ccccc1,-8.2%[44.1 µM]
Cc1nc(-c2cccs2)cc([C@H]2CN3CC[C@H]2C[C@@H]3CNS(C)(=O)=O)n1,i
COc1cccc(CCC(=O)N2CCC3(CC2)NC(=O)N(c2ccccc2)N3)c1,-10.6%
Cn1cc(Cl)cc1C(=O)N1CCC2(CCCN(C3CCCC3)C2=O)C1 (stereo not drawn),-25.0%
Cc1ccc(C(=O)N2CCC(Cc3nc(-c4ccccc4)no3)CC2)s1,i
CCC(=O)N1Cc2ccccc2CC2(CCN(CCc3ccc(C)cc3)CC2)C1,8.91µM*
